High-throughput results: PubChem, several laboratories
CYP2C19 activ: cytochrome P450 2C19 (human) activation; P33261; recombinant CYP2C19, luciferin-H EGE luminescence; active compounds read high; 0 = fully inhibited enzyme, 1 = untreated enzyme; activation factor at 5 µM; 96,000 tested, under 10 active;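 active means activation factor of at least 2 at 5 µM in the primary screen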;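 further: 0 = wells with 2.5 mM tranylcypromine and 1 = vehicle-only wells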
CYP2C19 inhib: inhibitors of human CYP2C19 | inhibition, % at 5 µM | 21% of 96,000 active | CYP2C19 Supersomes, luciferin-H EGE luminescence, 30 min | AID 778;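 active means CYP2C19 inhibition above a set limit at 5 µM in the primary screen, cut at about 50% in these data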;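 further: plate controls were negative control wells for no effect and 2.5 mM tranylcypromine positive control for full effect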
sEH act: soluble epoxide hydrolase (human) activation; 0.04% of 91,000 active; P34913; activation, % at 2 µM; purified human sEH enzymatic activity, activator screen; in the data active means activation above about 37%
Target sequence (P34913 whole entry, looked up): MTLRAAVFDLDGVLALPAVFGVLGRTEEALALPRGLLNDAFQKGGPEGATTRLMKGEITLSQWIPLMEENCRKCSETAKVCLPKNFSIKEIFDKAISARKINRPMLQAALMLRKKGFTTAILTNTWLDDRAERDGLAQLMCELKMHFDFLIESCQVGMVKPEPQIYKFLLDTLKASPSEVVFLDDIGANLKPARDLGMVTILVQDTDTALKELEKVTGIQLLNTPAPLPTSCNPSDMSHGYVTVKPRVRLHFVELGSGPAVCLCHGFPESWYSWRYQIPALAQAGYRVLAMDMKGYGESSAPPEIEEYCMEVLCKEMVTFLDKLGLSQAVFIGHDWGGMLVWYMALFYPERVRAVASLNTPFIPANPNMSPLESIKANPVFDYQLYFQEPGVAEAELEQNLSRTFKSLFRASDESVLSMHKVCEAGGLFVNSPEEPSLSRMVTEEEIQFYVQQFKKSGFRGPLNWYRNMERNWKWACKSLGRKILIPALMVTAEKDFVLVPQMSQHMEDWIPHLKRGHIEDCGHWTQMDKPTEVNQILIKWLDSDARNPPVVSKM
CYP2C9 inhib: blocks human cytochrome P450 2C9. CYP2C9 Supersomes, luciferin-H conversion, luminescence. inhibition, % at 5 µM. 20% of 96,000 active;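 active means blocking of liver enzyme CYP2C9 beyond about 50% at 5 µM, limit read from the data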
CYP2C9 activ: increases human cytochrome P450 2C9 activity; P11712; recombinant CYP2C9, luciferin-H conversion, luminescence; active compounds read high; factor 1 = untreated enzyme, 0 = blocked; activation factor at 5 µM; 1.4% of 96,000 active;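 active means activation factor of 2 or more for CYP2C9 at a 5 µM dose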;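 further: 0 = sulfaphenazole-blocked wells and 1 = vehicle-only wells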
sEH inhibitor: blocks human soluble epoxide hydrolase activity. P34913. AID 707. recombinant human sEH enzymatic activity assay. inhibition, % at 2 µM. 0.34% of 91,000 active; in the data active means inhibition above about 80%
* hit, by the source's call; x = not tested or not shown. Rows were chosen to be rich in hits. Some 27% of all compounds tested hit in one or more screens of this group.

SMILES	CYP2C19 activ	CYP2C19 inhib	sEH act	CYP2C9 inhib	CYP2C9 activ	sEH inhibitor
Cc1ccc(N(C(=O)Cc2c[nH]c3ccccc23)C(C(=O)NC2CCCCC2)c2ccco2)cc1 (stereo unspecified)	0.2	84.2*	7.6	94.0*	0.1	-4.2
CCn1c(=O)c(C(=O)CN2CCCc3ccccc32)c(N)n(Cc2ccccc2)c1=O	0.2	81.3*	x	93.1*	0.1	x
CCC/C(O)=C1\C(=O)CC(C)(C)CC1=Nc1ccc(OC)cc1OC	0	96.9*	-13.0	94.7*	0.1	13.1
CCCc1ccc(-c2cc(C(=O)NN3CCOCC3)c3ccccc3n2)cc1	0.6	39.1	13.2	86.6*	0.1	-14.6
O=C(c1ccco1)N1CCN=C1SCc1ccccc1Cl	0.8	21.4	-3.8	-155.4	2.6*	4.4
Fc1ccc(CSc2nncn2NCc2ccccc2)cc1	x	x	-10.3	x	x	13.4
COc1ccc(OC)c(NC(=O)CSc2ccccc2)c1	0.4	57.4*	18.4	-37.8	1.4	-19.1
Cc1ccccc1NC(=S)N(CCN(C)C)C(C)c1ccccn1 (stereo unspecified)	0.9	6.6	2.0	5.8	0.9	-5.0
CC(C)NS(=O)(=O)c1ccc(CCC(=O)NCc2cccnc2)cc1	0.9	8.4	x	24.2	0.8	x
CN(C)c1ccc(CN2CCCCCC2)cc1	0.4	55.0*	x	67.0*	0.3	x
COc1ccc2c(=O)c(C(=O)NCCc3ccc(OC)c(OC)c3)c[nH]c2c1	0.6	44.3	-7.5	53.5*	0.5	8.7
O=C(CNS(=O)(=O)c1cccs1)N1CCCC1	0.9	9.6	x	-4.0	1	x
Cc1cc(-n2nc(C)cc2C)n2nc(C)c(-c3ccc(Cl)cc3)c2n1	1.2	-17.0	-2.5	24.8	0.8	1.9
CC1=C(C(=O)OCC2CCCO2)C(c2ccncc2)C2=C(CCCC2=O)N1 (stereo unspecified)	0.2	75.2*	5.5	48.4	0.5	-4.3
COc1ccc2c(CC(=O)N3CCN(S(=O)(=O)c4cccs4)CC3)coc2c1	0.1	90.0*	-4.5	34.4	0.7	6.0
CCc1cccc(OCCCCNCCO)c1	1.1	-7.5	-6.5	-12.2	1.1	1.0
N#Cc1ccsc1NC(=O)CN1CCCCCC1	0.5	50.1*	1.1	20.8	0.8	1.2
Cc1ccc(/C=N/Nc2cccc3cccnc23)c(O)c1	1.1	-5.8	2.9	-10.1	1.1	-1.7
Cc1nn(-c2ccccc2)c2c1C(c1ccccc1)C(C#N)=C(N)O2 (stereo unspecified)	0.1	90.1*	-7.5	86.7*	0.1	7.9
CCn1c(=O)cc(OCC(=O)Nc2ccccc2C#N)c2ccccc21	0.7	29.8	4.2	40.8	0.6	-4.5
O=C(c1ccc(F)cc1)N1CCN(c2ncccn2)CC1	0.5	52.9*	-1.8	2.7	1	-0.1
O=C(c1ccc(Cl)cc1)N1CCC(O)(CSc2ccc(Cl)cc2Cl)CC1	1	-0.2	x	22.5	0.8	x
COc1ccc(S(=O)(=O)N(c2onc(C)c2Cl)S(=O)(=O)c2ccc(OC)cc2)cc1	1	3.0	x	41.3	0.6	x
OC1(Cc2ccn[nH]2)CCCCC1	1	1.0	-3.5	2.7	1	3.9
CS(=O)(=O)N1CCC(C(=O)NCc2ccco2)CC1	1.2	-18.6	2.5	-20.4	1.2	-2.4
SMILES	CYP2C19 activ	CYP2C19 inhib	sEH act	CYP2C9 inhib	CYP2C9 activ	sEH inhibitor
O=C(c1coc(=O)c(Br)c1)N1CCCc2ccccc21	0.9	8.0	x	26.4	0.7	x
COc1ccc(NC(=O)c2cc(-c3cc(C)cc(C)c3O)n[nH]2)cc1Cl	0.6	39.2	5.2	10.3	0.9	-4.6
O=S(=O)(c1cnc[nH]1)N1CCN(c2ccccc2)CC1	0.4	64.3*	x	47.9	0.5	x
CN(c1ccccc1)S(=O)(=O)c1cc(C(=O)c2nccn2C)ccc1Cl	0	98.7*	-13.6	91.3*	0.1	12.5
CCOC(=O)C(NC(=O)CC)(Nc1cc(C)on1)C(F)(F)F (stereo unspecified)	0.7	31.3	11.2	10.7	0.9	-7.9
Cc1nnc(N2CCOCC2)c2ccccc12	1.1	-7.3	-4.9	-7.9	1.1	4.6
C=C(C)CSCc1nc2ccccc2[nH]1	0.1	90.3*	-2.9	27.6	0.7	6.2
COC(=O)C(CC(=O)c1ccc(Cl)cc1)c1ccc(C(C)C)cc1 (stereo unspecified)	1	2.0	-8.0	-24.9	1.2	9.6
CCN(C1CCCCC1)S(=O)(=O)c1cc(C)ccc1OC	0.1	85.6*	8.2	94.4*	0.1	-8.7
CCN(CC)S(=O)(=O)c1ccc2[nH]cc(C(=O)NCCc3ccc(OC)c(OC)c3)c(=O)c2c1	0.4	56.8*	8.4	60.1*	0.4	-7.0
COC(=O)c1[nH]c2ccc(C)cc2c1NC(=O)Oc1ccccc1	0.8	18.2	1.0	2.0	1	1.0
Cc1sc2ncn(CC(=O)OC(C)C(=O)NC(C)(C)C)c(=O)c2c1C (stereo unspecified)	0.3	67.0*	8.4	27.0	0.7	-8.7
COC(=O)c1[nH]c2ccc(C)cc2c1NS(=O)(=O)c1ccc(F)cc1	0.2	76.8*	-22.6	35.9	0.6	22.2
CCS(=O)(=O)n1nc(-c2ccccc2)nc1SC	0.4	56.1*	12.9	-11.4	1.1	-12.8
CCN1CCN(C(=O)CCN2C(=O)COc3ccc(C)cc32)CC1	0.7	27.4	x	-30.3	1.3	x
CC(Sc1nnc(-c2cccnc2)n1-c1ccccc1)C(=O)NCc1ccc2c(c1)OCO2 (stereo unspecified)	0.5	45.8	13.1	91.0*	0.1	-14.0
O=C(CSc1ccc2nnc(-c3ccccc3)n2n1)N1CCN(c2ccccc2)CC1	x	x	-8.9	x	x	8.9
COc1ccc(OC)c2c1CC(C)(C)NC2=O	1.1	-11.9	x	5.1	0.9	x
CC1CCN(C(=O)CSc2nnc(CN3CCOCC3)n2-c2ccccc2)CC1	1.1	-11.4	6.5	-19.5	1.2	-4.0
Cc1cccc(NC(=S)NC2CC3CCCC(C2)N3CC(C)C)c1 (stereo unspecified)	x	x	-12.5	x	x	14.5
O=C(NCCC1=CCCCC1)NC1CCCCC1	x	x	-94.5	x	x	94.4*
O=C(C1CC1)N1CCN=C1SCc1ccc(F)cc1	0.1	91.0*	x	12.2	0.9	x
Cc1cccc(Cn2ccc(-c3ccc(Cl)cc3)c(C#N)c2=O)c1	0.9	14.7	0.4	31.3	0.7	-2.5
Cc1ccc(N2CCN(C(=O)CNS(=O)(=O)c3ccc(Br)s3)CC2C)cc1 (stereo unspecified)	0.5	52.5*	-4.2	38.1	0.6	5.7
CN(C1CCS(=O)(=O)C1)S(=O)(=O)c1cccc2nsnc12 (stereo unspecified)	1	-3.0	9.4	-9.8	1.1	-11.4
